From paper PMC5540273 (PLoS ONE, 2017)
Read-outs that look alike come from different tables or passages of the source.

Assays:
[1] = tested on: SRPK1; conditions: concentration: 1 μM, replicates: in singlicate; n = 1
[2] = tested on: SRPK2; conditions: concentration: 1 μM, replicates: in singlicate; n = 1
[3] = tested on: SRPK3; conditions: concentration: 1 μM, replicates: in singlicate; n = 1
[4] = tested on: STK16; conditions: concentration: 1 μM, replicates: in singlicate; n = 1
[5] = tested on: STK33; conditions: concentration: 1 μM, replicates: in singlicate; n = 1
[6] = tested on: STK35; conditions: concentration: 1 μM, replicates: in singlicate; n = 1
[7] = tested on: STK36; conditions: concentration: 1 μM, replicates: in singlicate; n = 1
[8] = tested on: STK39; conditions: concentration: 1 μM, replicates: in singlicate; n = 1
[9] = tested on: SYK; conditions: concentration: 1 μM, replicates: in singlicate; n = 1
[10] = tested on: SgK110; conditions: concentration: 1 μM, replicates: in singlicate; n = 1
[11] = tested on: T1, TAK1; conditions: concentration: 1 μM, replicates: in singlicate; n = 1
T1 construct: gene MAP3K7

[12] = tested on: TAOK1; conditions: concentration: 1 μM, replicates: in singlicate; n = 1
[13] = tested on: TAOK2; conditions: concentration: 1 μM, replicates: in singlicate; n = 1
[14] = tested on: TAOK3; conditions: concentration: 1 μM, replicates: in singlicate; n = 1
[15] = tested on: TBK1; conditions: concentration: 1 μM, replicates: in singlicate; n = 1
[16] = tested on: TEC; conditions: concentration: 1 μM, replicates: in singlicate; n = 1
[17] = tested on: TESK1; conditions: concentration: 1 μM, replicates: in singlicate; n = 1
[18] = tested on: TGFBR1; conditions: n = 1
[19] = tested on: TGFBR2; conditions: concentration: 1 μM, replicates: in singlicate; n = 1
[20] = tested on: TIE1; conditions: concentration: 1 μM, replicates: in singlicate; n = 1
[21] = concentration: 1 μM, replicates: in singlicate
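Note: KINOMEscan kinase panel screen.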

COc1cc2ncn(-c3cc(OCc4ccncc4Br)c(C(N)=O)s3)c2cc1OC [GW854278]
%Inh [1]: 44%
%Inh [2]: 0%
%Inh [3]: 28%
%Inh [4]: 14%
%Inh [5]: 6%
%Inh [6]: 0%
%Inh [7]: 1%
%Inh [8]: 0%
%Inh [9]: 20%
%Inh [10]: 0%
%Inh [11]: 0%
%Inh [12]: 4%
%Inh [13]: 0%
%Inh [14]: 0%
%Inh [15]: 24%
%Inh [16]: 2%
%Inh [17]: 26%
%Inh [18, 21]: 17%
%Inh [19]: 0%
%Inh [20]: 31%

O=C(Nc1n[nH]c2nc(-c3ccccc3)c(Br)cc12)C1CC1 [SB-708998]
%Inh [1]: 36%
%Inh [2]: 0%
%Inh [3]: 17%
%Inh [4]: 0%
%Inh [5]: 14%
%Inh [6]: 0%
%Inh [7]: 38%
%Inh [8]: 4%
%Inh [9]: 13%
%Inh [10]: 13%
%Inh [11]: 0%
%Inh [12]: 9%
%Inh [13]: 0%
%Inh [14]: 16%
%Inh [15]: 4%
%Inh [16]: 0%
%Inh [17]: 7%
%Inh [18, 21]: 0%
%Inh [19]: 6%
%Inh [20]: 14%

Nc1nc(N)c2nc(-c3ccccc3)[nH]c2n1 [SKF-12778]
%Inh [1]: 37%
%Inh [2]: 0%
%Inh [3]: 22%
%Inh [4]: 1%
%Inh [5]: 19%
%Inh [6]: 5%
%Inh [7]: 0%
%Inh [8]: 11%
%Inh [9]: 43%
%Inh [10]: 0%
%Inh [11]: 4%
%Inh [12]: 16%
%Inh [13]: 0%
%Inh [14]: 17%
%Inh [15]: 16%
%Inh [16]: 7%
%Inh [17]: 12%
%Inh [18, 21]: 0%
%Inh [19]: 3%
%Inh [20]: 26%

COc1ccc(CNC(=O)NC2CCN(c3ccnc(Nc4ccc(F)cc4)n3)C2)cc1 (stereo not shown) [GSK1379706]
%Inh [1]: 0%
%Inh [2]: 80%
%Inh [3]: 21%
%Inh [4]: 19%
%Inh [5]: 14%
%Inh [6]: 0%
%Inh [7]: 27%
%Inh [8]: 13%
%Inh [9]: 34%
%Inh [10]: 0%
%Inh [11]: 6%
%Inh [12]: 0%
%Inh [13]: 0%
%Inh [14]: 0%
%Inh [15]: 27%
%Inh [16]: 17%
%Inh [17]: 7%
%Inh [18, 21]: 46%
%Inh [19]: 0%
%Inh [20]: 12%

COc1cc2nccc(Nc3ccc(OCc4ccc(NC(C)=O)cc4)cc3)c2cc1OC.Cl [GW440135]
%Inh [1]: 42%
%Inh [2]: 12%
%Inh [3]: 23%
%Inh [4]: 2%
%Inh [5]: 15%
%Inh [6]: 3%
%Inh [7]: 29%
%Inh [8]: 3%
%Inh [9]: 6%
%Inh [10]: 21%
%Inh [11]: 0%
%Inh [12]: 0%
%Inh [13]: 0%
%Inh [14]: 1%
%Inh [15]: 0%
%Inh [16]: 0%
%Inh [17]: 13%
%Inh [18, 21]: 21%
%Inh [19]: 5%
%Inh [20]: 1%

CCCNC(=O)Nc1ccc(Oc2ncnc3ccn(C)c23)cc1
%Inh [1]: 25%
%Inh [2]: 0%
%Inh [3]: 10%
%Inh [4]: 11%
%Inh [5]: 0%
%Inh [6]: 0%
%Inh [7]: 32%
%Inh [8]: 0%
%Inh [9]: 0%
%Inh [10]: 41%
%Inh [11]: 22%
%Inh [12]: 0%
%Inh [13]: 0%
%Inh [14]: 0%
%Inh [15]: 13%
%Inh [16]: 1%
%Inh [17]: 0%
%Inh [18, 21]: 8%
%Inh [19]: 0%
%Inh [20]: 0%

CCc1ccc(-c2ccc3c(c2)-c2nn(C)cc2S(=O)(=O)N3C)cc1
%Inh [1]: 0%
%Inh [2]: 0%
%Inh [3]: 0%
%Inh [4]: 0%
%Inh [5]: 2%
%Inh [6]: 0%
%Inh [7]: 0%
%Inh [8]: 0%
%Inh [9]: 27%
%Inh [10]: 12%
%Inh [11]: 0%
%Inh [12]: 0%
%Inh [13]: 37%
%Inh [14]: 0%
%Inh [15]: 0%
%Inh [16]: 0%
%Inh [17]: 2%
%Inh [18, 21]: 1%
%Inh [19]: 0%
%Inh [20]: 0%

Nc1nc(-c2ccccc2F)c(-c2ccnc3ccccc23)s1 [GW560459]
%Inh [1]: 25%
%Inh [2]: 0%
%Inh [3]: 0%
%Inh [4]: 7%
%Inh [5]: 0%
%Inh [6]: 0%
%Inh [7]: 0%
%Inh [8]: 1%
%Inh [9]: 32%
%Inh [10]: 0%
%Inh [11]: 0%
%Inh [12]: 0%
%Inh [13]: 0%
%Inh [14]: 0%
%Inh [15]: 20%
%Inh [16]: 0%
%Inh [17]: 12%
%Inh [18, 21]: 16%
%Inh [19]: 0%
%Inh [20]: 0%

Cc1cc(Nc2nc(-c3cccc(C)n3)nc3ccccc23)ccn1 [GW872411]
%Inh [1]: 0%
%Inh [2]: 0%
%Inh [3]: 13%
%Inh [4]: 0%
%Inh [5]: 0%
%Inh [6]: 3%
%Inh [7]: 0%
%Inh [8]: 0%
%Inh [9]: 0%
%Inh [10]: 0%
%Inh [11]: 0%
%Inh [12]: 0%
%Inh [13]: 29%
%Inh [14]: 0%
%Inh [15]: 0%
%Inh [16]: 1%
%Inh [17]: 0%
%Inh ([18]; 1 µM): 83%
%Inh [19]: 0%
%Inh [20]: 0%

Cc1c(Cn2c(C)nn3c(=O)cc(N4CCO[C@H](C)C4)nc23)cccc1C(F)(F)F [GSK2373690]
%Inh [1]: 0%
%Inh [2]: 0%
%Inh [3]: 0%
%Inh [4]: 6%
%Inh [5]: 0%
%Inh [6]: 2%
%Inh [7]: 0%
%Inh [8]: 32%
%Inh [9]: 25%
%Inh [10]: 2%
%Inh [11]: 0%
%Inh [12]: 0%
%Inh [13]: 9%
%Inh [14]: 0%
%Inh [15]: 1%
%Inh [16]: 0%
%Inh [17]: 34%
%Inh [18, 21]: 0%
%Inh [19]: 4%
%Inh [20]: 10%

CCS(=O)(=O)c1ccc(OC)c(Nc2ncc(-c3ccc(F)cc3)o2)c1.Cl [GW591947]
%Inh [1]: 30%
%Inh [2]: 0%
%Inh [3]: 0%
%Inh [4]: 1%
%Inh [5]: 12%
%Inh [6]: 0%
%Inh [7]: 0%
%Inh [8]: 11%
%Inh [9]: 48%
%Inh [10]: 0%
%Inh [11]: 0%
%Inh [12]: 0%
%Inh [13]: 0%
%Inh [14]: 0%
%Inh [15]: 3%
%Inh [16]: 0%
%Inh [17]: 1%
%Inh [18, 21]: 0%
%Inh [19]: 0%
%Inh [20]: 0%
